# Data published in PubChem BioAssay (Tox21).
# Where “and” joins values, the source holds several entries; their conditions need not be identical. Equal values may be shown once. Inconclusive results are not listed. Entries that show only a call come without a potency. Where a structure was tested more than once in an assay, its records may differ in their call. Calls of active or inactive are those of the source. Unless noted, calls come from the whole dose curve; as a rule, active = well fitted curve in the direction sought with a large enough effect in the repeat runs; inconclusive = weak or mixed curves; inactive = no such curve, though single readings can be large; an effect the other way counts as inactive or inconclusive.
# Legend:
# [1] = qHTS assay to identify small molecule antagonists of the retinoid acid receptor (RAR) signaling pathway - cell viability counter screen (AID 1159551); note: nearly all actives have a fitted effect of over 35% in size; note: potency is the fitted concentration of half-maximal effect
# Procedure, shortened: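 Viability of C3RL4 cells is quantified from ATP by luminescence after 6 h treatment at 37 C with compounds and 1 uM retinol.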
# [2] = qHTS assay to identify small molecule antagonists of the retinoic acid receptor (RAR) signaling pathway (AID 1159552; note: nearly all actives have a fitted effect of over 50% in size; note: potency is the fitted concentration of half-maximal effect)
# Procedure, shortened: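 Using a RARE-driven luciferase construct in C3RL4 cells, retinol at 1 uM final provided the agonist stimulus while compounds were co-applied. After 6 hours at 37 C, luminescence was recorded to flag inhibitors of retinol signaling.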
# [3] = qHTS assay to identify small molecule agonists of the retinoic acid receptor (RAR) signaling pathway (AID 1159553)
# Procedure, shortened: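 Compounds dissolved in DMSO were pinned onto C3RL4 cells seeded the previous day, and plates were held 6 hr at 37 C. RARE-driven luciferase output was then read by luminescence.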
# [4] = qHTS assay to identify small molecule antagonists of the estrogen related receptor (ERR) signaling pathway - cell viability counter screen (AID 1224818); note: series mostly up to about 46 µM
# Procedure, shortened: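 Cytotoxicity check run alongside the ERR antagonist screen: cells exposed to test compounds 17.5 h at 37 C, viability taken as CellTiter-Fluor fluorescence intensity.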
# [5] = qHTS assay to identify small molecule agonists of the estrogen related receptor (ERR) signaling pathway (AID 1224820)
# Procedure, shortened: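 An ERR cell line provided by NTP was seeded at 2,000 cells per well and allowed to settle for 6 h before compounds in DMSO were added. After 18 h at 37 C, luciferase activity was measured by One-Glo luminescence.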
# [6] = qHTS assay to identify small molecule agonists of the estrogen related receptor signaling pathway with the pleiotropic PPARgamma coactivator (PGC) (AID 1224823)
# Procedure, shortened: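 Compounds dissolved in DMSO are added by pin tool to PGC/ERR cells that have settled for 6 h, and incubation continues 18 h at 37 C. Reporter output is measured as One-Glo luminescence.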
# [7] = qHTS assay to identify small molecule antagonists of the estrogen related receptor (ERR) signaling pathway from Tox21 library - cell viability counter screen (AID 1224834); note: nearly all actives have a fitted effect of over 30% in size; note: potency is the fitted concentration of half-maximal effect
# Procedure, shortened: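 In this quantitative HTS format, ERR cells receive compounds in DMSO and are incubated for 17.5 h at 37 C. Live-cell protease activity is then detected with CellTiter-Fluor.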
# [8] = biological target: Luciferin 4-monooxygenase (Photinus pyralis) (UniProt P08659); assay: qHTS assay to identify small molecule inhibitors of firefly luciferase (AID 1224835); note: series mostly up to about 120 µM; nearly all actives have a fitted effect of over 25% in size
# Luciferin 4-monooxygenase (Photinus pyralis), sequence (P08659 whole entry, looked up): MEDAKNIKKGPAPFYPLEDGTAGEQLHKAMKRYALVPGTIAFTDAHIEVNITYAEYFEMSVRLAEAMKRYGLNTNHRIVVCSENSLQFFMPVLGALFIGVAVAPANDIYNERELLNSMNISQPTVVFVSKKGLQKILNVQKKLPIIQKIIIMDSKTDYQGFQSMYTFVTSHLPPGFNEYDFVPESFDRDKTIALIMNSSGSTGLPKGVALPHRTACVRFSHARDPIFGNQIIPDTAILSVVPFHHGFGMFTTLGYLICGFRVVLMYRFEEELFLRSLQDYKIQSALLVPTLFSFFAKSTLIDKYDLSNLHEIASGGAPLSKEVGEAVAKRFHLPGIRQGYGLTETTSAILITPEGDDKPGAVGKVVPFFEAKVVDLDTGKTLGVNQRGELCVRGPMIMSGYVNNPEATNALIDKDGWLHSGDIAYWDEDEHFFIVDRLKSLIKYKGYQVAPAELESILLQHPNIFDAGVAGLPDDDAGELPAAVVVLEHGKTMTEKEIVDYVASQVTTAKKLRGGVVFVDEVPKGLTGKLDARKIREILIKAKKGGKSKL
# Procedure, shortened: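 Inhibition of purified Photinus luciferase is measured by luminescence. Substrate levels (D-luciferin, ATP) sit at their KM values. Each compound is tested in a concentration series.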
# [9] = qHTS assay to identify small molecule antagonists of the constitutive androstane receptor (CAR) signaling pathway - cell viability counter screen (AID 1224837); note: nearly all actives have a fitted effect of over 45% in size; note: potency is the fitted concentration of half-maximal effect
# Procedure, shortened: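 In quantitative HTS format, compounds at 15 concentrations were applied to HepG2 cells double-transfected with hCAR and CYP2B6-2.2kb under 50 nM CITCO stimulation; live-cell protease activity was read after 23 hr via CellTiter-Fluor.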
# [10] = qHTS assay to identify small molecule antagonists of the estrogen related receptor signaling pathway with the pleiotropic PPARgamma coactivator (PGC) from Tox21 10K library - cell viability counter screen (AID 1224840; active = well fitted cell-killing curve with a large enough effect in the repeat runs, not every such curve was filed as active; note: nearly all actives have a fitted effect of over 40% in size; note: potency is the fitted concentration of half-maximal effect)
# Procedure, shortened: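 Viability counter screen, PGC/ERR cells: 17.5 h compound exposure at 37 C, CellTiter-Fluor fluorescence endpoint.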
# [11] = qHTS assay to identify small molecule antagonists of the estrogen related receptor signaling pathway with the pleiotropic PPARgamma coactivator (PGC) from Tox21 10K library (AID 1224841; call rule not given here; note: actives are mostly falling curves and most rising ones were filed inactive; nearly all actives have a fitted effect of over 50% in size; note: potency is the fitted concentration of half-maximal effect)
# Procedure, shortened: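 In the PGC/ERR line, DMSO solutions of test chemicals are pin-delivered to 2,000 cells/well six hours after dispensing. Following eighteen hours' incubation, One-Glo reagent is added and luminescence recorded.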
# [12] = qHTS assay to identify small molecule agonists of the estrogen related receptor signaling pathway with the pleiotropic PPARgamma coactivator (PGC) from Tox21 10K library (AID 1224842); note: nearly all actives have a fitted effect of over 15% in size; note: potency is the fitted concentration of half-maximal effect
# Procedure, shortened: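 Luminescence from One-Glo (30 min, room temperature) measured after PGC/ERR cells had 18 h at 37 C with pinned compound (23 nL in DMSO). Cells had been seeded at 2,000 per well and pre-incubated 6 h.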
# [13] = qHTS assay to identify small molecule agonists of the RXR signaling pathway - cell viability counter screen (AID 1159529); note: nearly all actives have a fitted effect of over 50% in size; note: potency is the fitted concentration of half-maximal effect
# Procedure, shortened: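 Viability read-out for the RXR-alpha agonist qHTS: luminescent CellTiter-Glo signal after 30 min at RT. HEK 293T bla reporter cells, 2% charcoal-stripped FBS, 16 hr compound incubation; tetraoctyl ammonium bromide as cytotoxic control.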
# [14] = qHTS assay to identify small molecule agonists of the constitutive androstane receptor (CAR) signaling pathway - cell viability counter screen (AID 1224836); note: series mostly up to about 92 µM; nearly all actives have a fitted effect of over 45% in size
# Procedure, shortened: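 Multiplexed viability check: HepG2-CYP2B6-hCAR cells, 15-point compound dosing, 0.75 uM PK11195 final, 23 h at 37 C, CellTiter-Fluor fluorescence.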
# [15] = biological target: Nuclear receptor subfamily 1 group I member 3 (Homo sapiens) (UniProt Q14994); assay: qHTS assay to identify small molecule antagonists of the constitutive androstane receptor (CAR) signaling pathway (AID 1224838); note: nearly all actives have a fitted effect of over 40% in size; note: potency is the fitted concentration of half-maximal effect
# Nuclear receptor subfamily 1 group I member 3 (Homo sapiens), sequence (Q14994 whole entry, looked up): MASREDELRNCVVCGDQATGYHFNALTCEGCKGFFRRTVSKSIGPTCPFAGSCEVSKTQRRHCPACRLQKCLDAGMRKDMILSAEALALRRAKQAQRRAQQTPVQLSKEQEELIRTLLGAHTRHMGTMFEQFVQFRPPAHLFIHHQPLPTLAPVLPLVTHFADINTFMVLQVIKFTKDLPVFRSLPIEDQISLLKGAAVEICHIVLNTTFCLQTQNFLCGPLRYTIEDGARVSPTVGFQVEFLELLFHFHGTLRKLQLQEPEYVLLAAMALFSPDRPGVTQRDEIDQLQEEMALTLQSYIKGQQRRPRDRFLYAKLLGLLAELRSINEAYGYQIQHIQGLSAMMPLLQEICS
# Procedure, shortened: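 CITCO-stimulated (50 nM final) HepG2 cells stably transfected with hCAR and CYP2B6-2.2kb luciferase were exposed to compounds at 15 concentrations for 24 h at 37 C/5% CO2. A luciferase reagent was added and luminescence recorded after 30 min.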
# [16] = biological target: Nuclear receptor subfamily 1 group I member 3 (Homo sapiens) (UniProt Q14994); assay: qHTS assay to identify small molecule agonists of the constitutive androstane receptor (CAR) signaling pathway (AID 1224839);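 note: HepG2 cells stably carrying human CAR and a CYP2B6 luciferase reporter; series mostly up to about 92 µM; nearly all actives have a fitted effect of over 15% in size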
# Procedure, shortened: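 Using human hepatoma HepG2 cells engineered with hCAR and a CYP2B6-2.2kb reporter, 15-concentration compound series were incubated 24 h alongside PK11195 at 0.75 uM final, with luminescence quantified afterwards.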
# [17] = biological target: Thyrotropin receptor (Homo sapiens) (UniProt P16473); assay: qHTS assay to identify small molecule agonists of the thyroid stimulating hormone receptor (TSHR) signaling pathway (AID 1224843; calls by dose curve; note: nearly all actives have a fitted effect of over 45% in size)
# Thyrotropin receptor (Homo sapiens), sequence (P16473 whole entry, looked up): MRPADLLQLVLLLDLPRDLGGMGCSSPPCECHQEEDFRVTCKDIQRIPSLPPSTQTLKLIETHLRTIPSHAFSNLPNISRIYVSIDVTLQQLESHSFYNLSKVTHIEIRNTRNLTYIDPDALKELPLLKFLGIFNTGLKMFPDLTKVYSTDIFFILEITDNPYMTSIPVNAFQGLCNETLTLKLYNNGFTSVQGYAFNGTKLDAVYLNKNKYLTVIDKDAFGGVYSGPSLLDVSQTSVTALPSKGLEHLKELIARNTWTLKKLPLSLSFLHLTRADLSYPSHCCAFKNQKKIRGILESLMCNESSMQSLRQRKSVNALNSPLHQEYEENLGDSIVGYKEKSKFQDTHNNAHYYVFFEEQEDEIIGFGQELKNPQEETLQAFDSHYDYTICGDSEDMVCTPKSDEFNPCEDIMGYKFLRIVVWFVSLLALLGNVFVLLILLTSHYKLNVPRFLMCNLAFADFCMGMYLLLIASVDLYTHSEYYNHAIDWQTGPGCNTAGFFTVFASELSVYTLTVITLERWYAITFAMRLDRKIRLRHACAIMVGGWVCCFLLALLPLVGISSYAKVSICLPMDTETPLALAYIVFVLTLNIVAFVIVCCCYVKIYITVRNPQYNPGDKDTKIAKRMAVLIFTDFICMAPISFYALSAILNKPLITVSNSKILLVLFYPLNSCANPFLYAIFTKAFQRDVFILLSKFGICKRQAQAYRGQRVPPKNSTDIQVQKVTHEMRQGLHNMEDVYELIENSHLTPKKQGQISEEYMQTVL
# Procedure, shortened: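 Agonist activity read as cAMP rise via d2/cryptate HTRF competition, 1 h room-temperature detection, in HEK293 cells expressing TSHR. Fifteen-point titrations, each run in triplicate, with a 30 min room-temperature incubation beforehand.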
# [18] = qHTS assay to identify small molecule antagonists of the estrogen related receptor signaling pathway with the pleiotropic PPARgamma coactivator (PGC) cell viability counter screen (AID 1224822; note: series mostly up to about 46 µM)
# Procedure, shortened: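 Viable cell signal (CellTiter-Fluor, 30 min, 37 C/5% CO2) was measured in PGC/ERR cells after a 17.5 h compound incubation.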
structure (smiles),measurement,setting,value
CC(C(O)c1ccc(O)cc1)N1CCC(Cc2ccccc2)CC1 (configuration not stated),Potency,[1],inactive
same,Potency,[2],inactive
same,Potency,[3],inactive
same,Potency,[4],inactive
same,outcome,[5],inactive
same,outcome,[6],inactive
same,Potency,[7],inactive
same,Potency,[8],inactive
same,Potency,[9],inactive
same,Potency,[10],inactive
same,Potency,[11],inactive
same,Potency,[12],inactive
CC(C)(C)c1ccc(O)c(C(C)(C)C)c1,Potency,[13],21.8 µM (active) and 24.5 µM (active)
same,Potency,[1],54.3 µM (active) and 54.5 µM (active)
same,Potency,[3],inactive
same,Potency,[7],48.4 µM (active) and 61.1 µM (active)
same,Potency,[8],inactive
same,Potency,[14],inactive
same,Potency,[9],inactive
same,Potency,[15],inactive
same,Potency,[16],inactive
same,Potency,[11],54.3 µM (active) and inactive
same,Potency,[12],inactive
CCC(=O)/C=C/C1C(C)=CCCC1(C)C (configuration not stated),Potency,[13],inactive
same,Potency,[1],inactive
same,Potency,[7],inactive
same,Potency,[8],inactive
same,Potency,[9],inactive
same,Potency,[10],inactive
same,Potency,[17],inactive
O=C1OC2(c3ccc(O)cc3Oc3cc(O)ccc32)c2ccccc21,Potency,[13],inactive
same,Potency,[1],inactive
same,Potency,[8],inactive
same,Potency,[17],inactive
CC[C@H]1CN2CCc3cc(OC)c(OC)cc3[C@@H]2C[C@@H]1C[C@H]1NCCc2cc(OC)c(OC)cc21,Potency,[13],inactive
same,Potency,[7],15.4 nM (active) and 84.1 nM (active)
same,Potency,[8],inactive
same,Potency,[9],27.4 nM (active) and 133 nM (active)
same,Potency,[15],54.6 nM (active) and 237 nM (active)
same,Potency,[10],24.4 nM (active) and 168 nM (active)
C=CC(=O)OCCCCCCOC(=O)C=C,Potency,[13],inactive
same,Potency,[2],13.9 µM (active) and 21.7 µM (active)
same,Potency,[3],inactive
same,Potency,[7],54.5 µM (active)
same,Potency,[8],inactive
same,Potency,[15],inactive
same,Potency,[16],inactive
same,Potency,[10],48.6 µM (active)
same,Potency,[11],inactive
same,Potency,[12],21.7 µM (active)
same,Potency,[17],inactive
CC(N)=O,Potency,[1],inactive
same,Potency,[2],inactive
same,Potency,[3],inactive
same,Potency,[4],inactive
same,Potency,[18],inactive
same,Potency,[7],inactive
same,Potency,[8],inactive
same,Potency,[9],inactive
same,Potency,[10],inactive
same,Potency,[17],inactive
C=C(C)C(=O)O,Potency,[13],inactive
same,Potency,[1],inactive
same,Potency,[7],inactive
same,Potency,[8],inactive
same,Potency,[9],inactive
same,Potency,[10],inactive
